# aSyn yeast inh: alpha-synuclein toxicity inhibition in yeast; Yeast expressing alpha-synuclein, growth rescue, BacTiter-Glo, 24 h; Potency, µM (highest dose often 46.1 µM), for inactives: at the highest dose growth rescue (activation), most hits filed as activators; actives 0.14% (n = 370,000); note: % of control where 0% means no effect; nearly all actives have a fitted effect of over 65% in size
#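 Rescue of yeast growth: cells expressing toxic alpha-synuclein, induced in galactose at OD600 0.02, incubated with compound 24 h at 30 C. ATP luminescence quantified growth; inhibitors of toxicity appear as activators.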
# FUS suppressor: FUS proteinopathy suppression in yeast. AID 1347120. S. cerevisiae FUS-expressing, growth rescue, OD600, 24 h. actives 0.24% (n = 390,000). Potency, µM (highest dose often 76.6 µM), most hits filed as activators;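 note: plate controls were DMSO vehicle for no effect and reference control for full effect; nearly all actives have a fitted effect of over 55% in size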
#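 Quantitative HTS measuring growth restoration of FUS-toxic yeast. Galactose-induced cells (OD 0.005) were exposed 24hr at 30C to compounds at several concentrations, then absorbance at 600 nm was recorded.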
# Abeta yeast res: A-beta toxicity reversal in yeast; actives 0.063% (n = 410,000); AID 1347071; yeast expressing A-beta42, growth rescue, OD600, 48 h; response scale: 0% DMSO, 100% iron-clioquinol control; Potency, µM (highest dose often 46.1 µM), hits mostly activators; note: nearly all actives have a fitted effect of over 55% in size
#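 Yeast growth medium received pinned compounds, then yeast cells expressing toxic A-beta were added; plates incubated at 30 C for 48 hr. Growth read as absorbance at 600 nm, normalized to DMSO and equimolar FeCl3 plus clioquinol controls.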
# TDP43 rescue: TDP-43 toxicity inhibition in yeast; actives 1.8% (n = 410,000); AID 652104; Potency, µM (series often up to 46.1 µM), for inactives: at the highest dose growth rescue (activation), hits mostly activators; TDP-43 expressing yeast growth rescue, BacTiter-Glo, 24 h; note: % of control where 0% means no effect; nearly all actives have a fitted effect of over 50% in size
#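 Yeast expressing TDP-43 (pregrown in raffinose, seeded at OD600=0.02 in galactose medium) exposed to compounds 24 hr at 30 deg C. Growth read by BacTiter-Glo luminescence; rescue of toxicity appears as increased signal.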
# An asterisk follows results filed as active; i = inactive; ? = inconclusive; . = no result shown; [ ] = another dose, or the depositor's remark. This is a sample that favours compounds with a hit; in the whole collection about 2.1% have one here. Calls come from the whole dose curve; as a rule, active = well fitted curve in the direction sought with a large enough effect; inconclusive = small, poorly fitted or top-dose-only effect, or another doubt; inactive = no such curve, though single readings can be large; an effect the other way counts as inactive or inconclusive. Potency is the fitted concentration of half-maximal effect.
SMILES,aSyn yeast inh,FUS suppressor,Abeta yeast res,TDP43 rescue
Cc1ccc(N2C(S)=C(C#N)C(=O)NC23CCCCC3)cc1,1%,.,i,22µM*
CCOC(=O)C1=C(C)OC(=Cc2ccccc2)C1=O,-1%,i,i,0%
O=C(c1ccc(Cl)c(Cl)c1)N1CCC(Oc2cccnc2)CC1,.,i,.,.
Cc1cccc(NC(=O)CSCC(=O)N(C)Cc2ccc(Cl)c(Cl)c2)c1,14%,i,i,25µM*
COc1cccc(CC(=O)OC(C)C(=O)Nc2ccc(Cl)cn2)c1 (stereo unspecified),-4%,i,i,0%
COc1ccc(CN(Cc2ccccc2)C(=O)Nc2ccccc2)cc1COc1ccc(NC(C)=O)cc1,2%,.,.,.
NC(=O)[C@H](Cc1cc2ccccc2s1)NC(=O)[C@@H]1CC2(CC(c3cccc(NC(=O)[C@@H]4CCC(=O)N4)c3)=NO2)CN1C(=O)c1ccccc1 (stereo partly specified),3%,35µM*,i,-7%
COc1ccc2c(c1)[C@@]1(NCCc3c1[nH]c1ccc(OC)cc31)C(=O)N2,.,i,.,.
O=S(=O)(NCc1ccc2c(c1)OCO2)c1ccc(Cl)s1,9%,i,i,11µM*
CCCc1cc(C(=O)NNC(=S)Nc2cccc(C)c2)cs1,-6%,.,i,8.9µM*
O=C(NNc1nc2ccccc2s1)c1ccc(F)cc1,-5%,.,i,?
Cc1c(NC(=O)C2CCCN(S(=O)(=O)c3ccccc3[N+](=O)[O-])C2)c(=O)n(-c2ccccc2)n1C (stereo unspecified),.,i,.,.
COc1ccccc1NC(=O)c1cc2ccccc2o/c1=N\O,-14%,.,i,18µM*
CCc1nnc(NC(=O)c2nc(S(=O)(=O)Cc3ccccc3)ncc2Cl)s1,7%,i,i,20%
Nc1ccc2c(c1)-c1ccccc1S(=O)(=O)N2,-7%,28µM*,i,-15%
CC1CCc2sc(C(=O)N(C)CC(=O)Nc3ccc(N4CCOCC4)cc3)cc2C1 (stereo unspecified),4%,i,i,-7%
CC1CN(C(=O)/C=C/c2ccc([N+](=O)[O-])s2)CC(C)O1 (stereo unspecified),3%,i,i,-6%[9.22 µM]
COC(=O)[C@]1(CNC(=O)c2cc(F)ccc2F)CC(=O)N(C)[C@@H]1c1ccccc1,.,i,.,.
C=CCc1c(C)nc2c(OC)cccc2c1Cl,26%,i,i,15%
CCOC(=O)Nc1nc(-c2ccc(Cl)cc2Cl)cs1,-37%,.,i,11µM*
Cc1ccc(NC(=O)Cn2nc(N3CCN(c4ccccc4)CC3)ccc2=O)cc1F,.,?,i,18µM*
CSc1ccc(Cn2c(C)c(C(=O)NCc3ccc4c(c3)OCO4)sc2=O)cc1,-7%,i,?,20µM*
COc1ccc(-c2csc(C(C)(O)c3cccc(OC)c3)n2)cc1 (stereo unspecified),15%,i,i,?
O=C(NCc1ccc(Cl)cc1)O[C@H]1CC[C@@]23CCCN2C(=O)CCC[C@H]3C1,.,i,.,.
CCCCCc1ccc(-c2ccc(=O)[nH]n2)cc1,2%,i,i,18µM*
SMILES,aSyn yeast inh,FUS suppressor,Abeta yeast res,TDP43 rescue
COc1ccc(-c2csc(C(O)c3ccc(F)cc3)n2)cc1OC (stereo unspecified),13%,i,i,22µM*
Cc1ccccc1CS(=O)(=O)c1ncc(Cl)c(C(=O)Nc2ccc(F)cc2)n1,-1%,i,i,11µM*
O=C(COc1ccccc1)Nc1ccc2[nH]ncc2c1,-1%,i,i,1%
COc1cc(NC(=O)c2ccccc2)c(C)cc1NC(=O)CSc1nnc(-c2ccccc2F)n1-c1ccc(C)cc1,.,10µM*,.,.
Cc1cc(N(C)Cc2ccccc2)n2nc(-c3ccc(C(C)(C)C)cc3)nc2n1,.,?,i,16µM*
COc1nc(-c2ccccc2)c2cc(C)ccc2n1,5%,i,i,13µM*
COc1ccc(CCNC(=O)CCCN2C(=O)c3ccccc3C2=O)cc1,1%,i,i,21%[9.22 µM]
COc1ccc(C)cc1NC(=O)CSc1ccc(-c2ccco2)nn1,1%,i,i,18µM*
CCOC(=O)N1CCN(C(=O)C[C@@H]2C[C@@]3(C(=O)OCC)CCC=C3N(Cc3cccc4ccccc34)C2=O)CC1,17%,i,i,16µM*
CC1(C(=O)Nc2cccc3cccnc23)CCN1C(=O)Cc1ccc(Cl)cc1Cl (stereo unspecified),-3%,i,i,20µM*
N/C(=N\OC(=O)c1ccc(F)cc1)c1cccc([N+](=O)[O-])c1,-8%,i,i,13µM*
CCN(C(=O)/C=C/c1ccc(OC)cc1)C1CCCCC1,6%,i,i,18µM*
COc1cc(OC)c(/C=C/c2c3ccccc3cc[n+]2C)c(OC)c1,0%,.,.,.
COc1ccc(C(=O)/C=C/C(=O)N(Cc2ccc(F)cc2)C(C(=O)NC2CCCCC2)c2ccncc2)c(O)c1 (stereo unspecified),25µM*,.,i,20µM*
COc1cccc(-c2cc(C(=O)N3CCCc4ccccc43)no2)c1,-1%,i,i,24%
C#CCN1CC(N(C)CCOC(=O)c2occ3ccccc23)CS1(=O)=O (stereo unspecified),.,i,.,.
C/C(=N\NC(=S)NCc1ccccc1)c1ccco1,-12%,i,11µM*,?
N#C/C(=C\c1ccccc1[N+](=O)[O-])c1nc(C2CC2)cs1,1%,.,i,14µM*
CCn1c(SCC(=O)NN=Cc2c(C)nn(-c3ccccc3)c2C)nnc1-c1ccc(OC)c(OC)c1,.,i,.,.
COc1ccc(-c2cc(C(=O)O)c(C)o2)cc1OC,.,i,i,20µM*
Cc1ccc(O)c(C(=O)/C=C/c2ccc3c(c2)OCCCO3)c1,-18%,i,i,14µM*
O=C(O)Cc1ccc(NC(=S)Nc2ccc(Br)cc2Cl)cc1,12%,i,i,35µM*
Cc1ccc(C(C)C)c(OCC(=O)Nn2c(=O)[nH]c3ccccc3c2=O)c1,15%,.,i,0%
